Screening data from PubChem BioAssay.
Luc counter: counter-screen: inhibitors of Kinase-Glo firefly luciferase; Q27757; Kinase-Glo luciferase, ATP luminescence, 8 min; Potency, µM (series often up to 38.3 µM), without a hit: at the top dose activity change, negative = inhibition, usual class: inhibitors; hit rate 0.28% among 200,000; AID 1379; further: nearly all actives have a fitted effect of over 60% in size
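Inhibition of Kinase-Glo luciferase light generation was assessed at 10 uM ATP in pH 7.2 imidazole buffer, with luminescence measured after eight minutes at ambient temperature.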
Gal4-VP16 FLuc: inhibits Gal4-VP16 luciferase reporter, ROR gamma counter-screen; hit rate 3.5% among 310,000; Drosophila S2 Gal4-VP16 UAS-luciferase, luminescence, 20 h; AID 2546; Potency, µM (series often up to 53.6 µM), without a hit: at the highest dose activity, negative = inhibition, hits mostly inhibitors;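 further: Gal4-VP16 expression switched on by copper sulfate through the metallothionein promoter; nearly all actives have a fitted effect of over 50% in size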
RORg inh: inhibitors of mouse ROR gamma transcriptional activity; P51450; Drosophila S2 Gal4-RORgamma UAS-luciferase reporter, 20 h; Potency, µM (top dose mostly 53.6 µM), without a hit: top-dose activity change, negative = inhibition, hits mostly inhibitors; hit rate 5.4% among 310,000; AID 2551; further: nearly all actives have a fitted effect of over 60% in size
Target sequence (P51450 whole entry, looked up, the tested form may be a part): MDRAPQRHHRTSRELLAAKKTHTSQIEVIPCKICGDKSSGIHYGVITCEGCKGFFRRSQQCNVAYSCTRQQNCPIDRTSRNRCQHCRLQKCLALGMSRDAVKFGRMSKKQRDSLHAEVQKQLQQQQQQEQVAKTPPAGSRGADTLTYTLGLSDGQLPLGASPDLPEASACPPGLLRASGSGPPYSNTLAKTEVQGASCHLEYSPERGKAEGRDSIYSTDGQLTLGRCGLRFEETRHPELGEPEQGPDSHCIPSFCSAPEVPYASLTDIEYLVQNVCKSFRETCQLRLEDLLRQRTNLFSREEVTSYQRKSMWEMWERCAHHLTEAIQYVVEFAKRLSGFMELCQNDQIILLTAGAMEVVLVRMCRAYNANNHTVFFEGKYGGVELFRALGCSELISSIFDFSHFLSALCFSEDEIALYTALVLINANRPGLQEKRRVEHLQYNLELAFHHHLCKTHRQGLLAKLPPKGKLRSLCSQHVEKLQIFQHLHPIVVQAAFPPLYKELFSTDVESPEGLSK
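Read-out: Photinus luciferase luminescence; inhibitors lower reporter signal. Insect Schneider cells with Gal4-ROR gamma fusion under metallothionein promoter, UAS reporter; 700 uM final copper sulfate induction, 20 hr, ambient temperature.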
The depositor's hits bear a star; ? = inconclusive; . = no result shown; [ ] = another dose, or the depositor's remark. This is a sample that favours compounds with a hit; in the whole collection about 6.4% have one here. The call rests on the fitted dose curve; in most records, active means well fitted curve in the direction sought with a large enough effect; inconclusive means small, poorly fitted or top-dose-only effect, or another doubt; inactive means no such curve, though single readings can be large; an effect the other way counts as inactive or inconclusive. On the % scale 0 is the no-effect control and ±100 the full control effect; potency means the concentration at half of the fitted maximal effect.

SMILES | Luc counter | Gal4-VP16 FLuc | RORg inh
COc1ccc(Nc2nc(Cl)c(C=O)s2)cc1 | 0% | 22% | 22%
O=C(NCCCCNC(=O)c1ccccc1Cl)c1ccccc1Cl | . | 3% | -17%
COc1cc(NC(=O)c2ccccc2)c(OC)cc1NC(=O)Cc1ccc(F)cc1 | . | -4% | ?
COc1cccc(N2C(=NC(=O)C3CCCCC3)SC3CS(=O)(=O)CC32)c1 (centres undefined) | . | -4% | -4%
COCC(=O)Nc1cc(Cl)c(OC)cc1OC | 0% | -6% | 3%
COc1ccc(NC(=S)NCCc2c[nH]c3ccc(OC)cc23)c(OC)c1 | 0% | ? | 14µM*
CCOc1ccc(/C=C2/SC(=S)N(n3c(C)ccc3C)C2=O)cc1 | 0% | 10% | ?
COc1ccc(Cn2ccc(=O)c(Cc3c(Cl)cccc3Cl)c2C)cc1 | -2% | 16µM* | 16µM*
O=C(Nc1nc(-c2ccccn2)cs1)c1ccco1 | -3% | 0% | 7.1µM*
O=C(COc1ccccc1)Nc1cc(C(F)(F)F)ccc1N1CCCC1 | 4% | -10% | 39%
COc1ccc([N+](=O)[O-])c(S(=O)(=O)c2ccccc2)n1 | . | 5µM* | 2.5µM*
Cc1ccc2nc(Nc3nc(-c4ccccc4)cc(=O)[nH]3)nc(C)c2c1 | 1% | 13µM* | ?
Cc1ccc(C)c(C(=O)CSc2nc(N)cc(=O)[nH]2)c1 | . | 5% | -20%
CCCCc1ccc(NC(=S)Nc2cccnc2)cc1 | 3% | 13µM* | 13µM*
CN(C)S(=O)(=O)c1cc(C(=O)OCCn2cnc3c2c(=O)n(C)c(=O)n3C)ccc1Cl | 2% | 4% | 16%
COc1ccc(C2/C=C\CN(C(=O)C3CCCC3)[C@H](Cc3ccccc3)C(=O)N2Cc2ccc(F)cc2)cc1 (some centres undefined) | . | 7% | -15%
CCc1cc(C(=O)NNC(=O)CCl)sc1C | -1% | 17% | 10µM*
O=C(NCCc1c[nH]c2ccccc12)[C@H]1C[C@@H]1[C@H](NP(=O)(c1ccccc1)c1ccccc1)c1ccccc1 | -2% | -5% | ?
S=C(NC1CCCCC1)N1CCc2[nH]c3ccccc3c2C1 | . | -6% | -16%
O=[N+]([O-])c1c(Nc2ccccn2)cc(Cl)c2nonc12 | . | 8.9µM* | 13µM*
O=C(NCc1cccc(Cl)c1)c1cc(COc2ccc3ncccc3c2)on1 | 1% | 10µM* | -71%
Cc1cc(C)n2nc(SCC(=O)Nc3ccccc3C)nc2n1 | . | 5% | 6%
O=C1CC(Sc2ncccn2)C(=O)N1c1ccccc1 (centres undefined) | 2% | -2% | ?
Cc1cccc(OCC(=O)OC(C)CN2CCCCC2)c1 (centres undefined) | . | 0% | -9%
O=C(CCCn1cc([N+](=O)[O-])cn1)Nc1cccnc1 | . | 2% | 6%
SMILES | Luc counter | Gal4-VP16 FLuc | RORg inh
COc1ccccc1CN1CC2(CCN(C(=O)c3cccc(F)c3)CC2)C1 | 2% | -24% | 7%
O=C(c1ccccc1O)N1N=C(c2ccccc2)CC1(O)C(F)(F)F (centres undefined) | . | ? | 8.9µM*
COc1ccc(CN(CC(=O)NCc2ccc(F)cc2)C(=O)CCC(=O)Nc2nccs2)cc1 | . | -2% | 32%
CC1=NNC(=O)/C1=C\c1cn(-c2ccccc2)nc1-c1ccc(F)cc1 | 0% | 5µM* | 4.5µM*
COc1ccc(S(=O)(=O)Nc2ccccn2)cc1 | . | -1% | 18%
COc1ccccc1CNC(=O)C(NC(=O)c1ccc(C)cc1)C(C)C (centres undefined) | 12% | -10% | -9%
CCOc1cccc(-c2nnc3sc(C4CCCCC4)nn23)c1 | -7% | ? | 20µM*
CCCNC(=O)NCCc1c(C)[nH]c2ccccc12 | -1% | -1% | 0%
Cc1cc(C)n2nc(SCCC(=O)NCc3ccccc3)nc2n1 | -1% | -7% | 0%
COc1ccc(-c2cc(C(=O)NC(Cc3cc4ccccc4[nH]3)C(=O)O)c(C)o2)cc1OC (centres undefined) | . | 8% | -5%
CC1CN(S(=O)(=O)c2cccc(C(=O)OC/C(O)=C(\C#N)c3nc4ccccc4[nH]3)c2)CC(C)O1 (centres undefined) | 2% | ? | 11µM*
COc1cccc(C(=O)Nc2ccc(NC(=O)C(C)(C)C)cn2)c1 | -11% | 8.9µM* | 7.1µM*
CCc1cc(SC#N)cc(CC)c1NC(=O)CCl | -2% | 20µM* | ?
Cc1oc(-c2ccccc2Cl)nc1CN1CCCCC1CO (centres undefined) | -4% | 9% | -10%
O=c1c2nncn2c2cccnc2n1CCNc1ncc(C(F)(F)F)cc1Cl | . | -5% | 1%
Cc1cc(OC(C)C(=O)NCC2CCCO2)cc(C)c1Cl (centres undefined) | . | 0% | 4%
CN(C)CCn1c(=S)[nH]c2ncccc2c1=O | -1% | -12%[10 µM] | -5%
Cc1cc(S(=O)(=O)N2CCCOC2CNC(=O)C(=O)NCc2ccco2)ccc1F (centres undefined) | 5% | 6% | 3%
O=Cc1cc(N=Nc2cccc(C(=O)O)c2)ccc1O | -15% | -6% | -5%
O=C(CC1C(=O)NCCN1CC(c1ccccc1)c1ccccc1)NC1CC1 (centres undefined) | . | -8% | 3%
COC(=O)CSc1n[nH]c(-c2ccncc2)n1 | -5% | . | -6%[0.365 µM]
Cc1sc2ccccc2[n+]1CCC(=O)O | 0%[7.66 µM] | . | .
COC(CNC(=O)c1ccc2c(c1)ncn2-c1cccc(C)c1)OC | . | 3% | 1%
COc1ccc(C(=O)Nc2nc3ccccc3[nH]2)cc1S(=O)(=O)N1CCCC1 | -4% | ? | 11µM*
CCn1c(=O)n(CC(=O)Nc2ccc(F)cc2)c(=O)c2ccccc21 | 10% | -12% | 11%
SMILES | Luc counter | Gal4-VP16 FLuc | RORg inh
COc1ccc(-c2nc3cnc(Oc4cccc(Cl)c4)nc3n(CCC#N)c2=O)cc1 | . | -5% | -14%
CC(NCC(O)COCc1cccs1)C1CC2CCC1C2 (centres undefined) | 4% | 10% | -5%
CCSc1nnc(NC(=O)c2ccc3ccccc3n2)s1 | 3% | 0.71µM* | 1µM*
CC(SC1=NCCS1)C(=O)Nc1nnc(-c2ccc(Cl)cc2)s1 (centres undefined) | 1% | 8.9µM* | 5µM*
Cn1c(SCC(=O)NNC(=S)Nc2ccccc2)nnc1-c1ccccc1 | . | 1.4µM* | 0.89µM*
OC1CN=C2CCCc3c2n(c2ccc(Cl)cc32)C1 (centres undefined) | -1% | 1% | 14%
COC(c1ccc(Cl)cc1)(c1ccc(Cl)cc1)C(Oc1nc(C)cc(C)n1)C(=O)O (centres undefined) | . | 13% | ?
CC1(C)O[C@H]2[C@@H](O1)[C@@H](On1nnc3ccc(Cl)cc31)O[C@@H]2[C@@H]1COC(C)(C)O1 | -4%[7.66 µM] | . | .
COC(=O)C1=C(C)NC(C)=C(C(=O)OCC2CCCO2)C1c1cccc(Br)c1 (centres undefined) | . | -11% | 13%
CC(=O)c1cn(CC(=O)Nc2ccccc2Cl)c2ccccc12 | . | ? | 5%[1.91 µM]
O=C(NCC1CCCO1)c1ccc(COc2ccccc2)cc1 (centres undefined) | . | -4% | -4%
